Records with an inconclusive call do not appear. Activity calls are given as the source filed them. Calls come from the whole dose curve; as a rule, active = well fitted inhibition curve with a large enough effect; inconclusive = small, poorly fitted or top-dose-only effect; inactive = no such curve, though single readings can be large or run the other way. *1 amine or outer side, *2 acyl side, *3 side chain or, on linkers, in order; H or OH if unused. Where a SMILES comes first, the peptide text is derived from it. Bridges are numbered along the chain shown (N, C = ends). [ ]: non-standard residue; d: D form. The star is where a group is joined. pTerphenylCO(4''-OnC5H11) = CCCCCOc1ccc(-c2ccc(-c3ccc(C(=O)*)cc3)cc2)cc1; Orn(4R-OH,5R-OH) = O=C([C@H](C[C@@H](O)[C@@H](O)N[*:3])N[*:1])[*:2]; hTyr(3S-OH,4S-OH) = N[C@H](C(=O)O)[C@H](O)[C@@H](O)c1ccc(O)cc1; Pro(3S-OH,4S-Me) = C[C@H]1CN[C@H](C(=O)O)[C@H]1O; Hyp = O=C(O)[C@@H]1C[C@@H](O)CN1
System: Zika virus NS2B-NS3 protease (unlinked complex)
Experiment: Primary screen GU Rhodamine qHTS for Zika virus inhibitors: Unlinked NS2B-NS3 protease assay (AID 1347159); note: nearly all actives have a fitted effect of over 60% in size
Conditions: Recombinant ZIKV NS2B-NS3 protease, Rhodamine110 substrate fluorescence; series mostly up to 107 µM; activity change, negative = inhibition: at the top concentration
Method in brief: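 Noncovalent NS2B hydrophilic domain–NS3 protease domain complex (25 nM) preincubated 15 min at room temperature with compounds (up to 114 microM) in 10 mM Tris-HCl pH 8.0, 0.01% Tween 20; 1.5 microM Rhodamine110 substrate added, fluorescence change over 15 min fitted to Hill equation.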
% is set by controls: 0 for no effect and ±100 for the full control effect; potency is the fitted concentration of half-maximal effect.

Compound | activity change, negative = inhibition | Potency
O=C1Nc2nc(-c3c(O)cccc3OCC3CC3)cc([C@@H]3CCCNC3)c2CO1 | 38.3% (inactive) | –
C=C[C@H](/C=C\c1ccc(O)cc1)c1ccc(O)cc1 | 3.85% (inactive) | –
C=C1C(=O)OC2CC(C)C(CCC(C)=O)=CCC12 (centres undefined) | 3.69% (inactive) | –
CCCCC1CCN(CCCN2C(=O)CCc3ccccc32)CC1 | 65.1% (inactive) | –
CN1CCN(c2ccc(OC(F)(F)F)c(Nc3ncc4c(n3)-c3c(c(C(N)=O)nn3CCO)CC4)c2)CC1 | 10% (inactive) | –
C=CC(=O)N1CCCN(c2cc(NCCC(=O)O)nc(-c3ccccn3)n2)CC1 | -14.9% (inactive) | –
CN1CCN(C(=O)CN[C@@H]2C[C@H]2c2ccc(OCc3ccccc3)cc2)CC1 | 1.36% (inactive) | –
O=C(Nc1cnc(Cl)nc1)c1ccc(F)c(F)c1 | 10.1% (inactive) | –
Nc1c(S(=O)(=O)c2ccccc2)c2nc3ccccc3nc2n1-c1ccc(F)cc1 | -7.86% (inactive) | –
COc1cc(N2CCC(N3CCN(C)CC3)CC2)ccc1Nc1ncc(Cl)c(Nc2ccccc2P(C)(C)=O)n1 | 8.3% (inactive) | –
C=C1C(=O)O[C@@H]2C3C(=C(C)[C@@H](O)[C@@H](OC(=O)/C(=C/C)COC(C)=O)[C@@H]12)C(=O)[C@H]1O[C@@]31C (some centres undefined) | -11.7% [at 57.1 µM] (inactive) | –
C=C1CC2OC(=O)C(=C)C2C(OC(=O)/C(C)=C\C)CC2(C)OC1=CC2=O (centres undefined) | -10.4% (inactive) | –
CN(C)C(=O)C(=O)c1cn(C)c2cc(Cl)c(C(=O)N3CCC(Cc4ccc(F)cc4)CC3)cc12 | -2.3% (inactive) | –
Cn1c(=O)c2c(ncn2Cc2ccc(C(C)(C)C)cc2)n(C)c1=O | -23.1% (inactive) | –
CC(=O)NCc1cccc(OC[C@@H](O)CNCCc2ccc(NS(=O)(=O)c3ccccc3)cc2)c1 | 22.4% (inactive) | –
O=C(Nc1ccc(-c2ccnc(Nc3ccc(N4CCOCC4)cc3)n2)cc1)C1CCCN1 (centres undefined) | 78% (inactive) | –
CC12CCC(OC3OC(CO)C(O)C(O)C3OC3OC(CO)C(O)C(O)C3O)CC1CCC1C2CCC2(C)/C(=C3/COC(=O)C3)CCC12O (centres undefined) | 20.1% [at 32.5 µM] (inactive) | –
CCCCCOc1ccc(-c2ccc(-c3ccc(C(=O)N[C@H]4C[C@@H](O)[C@@H](O)NC(=O)[C@@H]5[C@@H](O)[C@@H](C)CN5C(=O)[C@H]([C@@H](C)O)NC(=O)[C@H]([C@H](O)[C@@H](O)c5ccc(O)cc5)NC(=O)[C@@H]5C[C@@H](O)CN5C(=O)[C@H]([C@@H](C)O)NC4=O)cc3)cc2)cc1 ({pTerphenylCO(4''-OnC5H11)}-[Orn(4R-OH,5R-OH)]T[Hyp][hTyr(3S-OH,4S-OH)]T[Pro(3S-OH,4S-Me)]; lactam 1-C) | – | 31.6 µM (active)
CC(=O)CC(=O)Nc1ccc(Cl)c(C(F)(F)F)c1 | 0% (inactive) | –
CCC(C)/C=C(C)/C=C/C1=CC2=C(Cl)C(=O)C(C)(OC(C)=O)C(=O)C2(O)C(OC)O1 (centres undefined) | – | 28.2 µM (active)

Compound | activity change, negative = inhibition | Potency
C[C@H](Oc1cc(-c2cnn(C3CCNCC3)c2)cnc1N)c1c(Cl)ccc(F)c1Cl | 111% (inactive) | –
CCC(CC)Nc1nc(C)c(-c2ccc(OC(F)(F)F)cc2OC)nc1OC | 145% (inactive) | –
CC(=O)O[C@H]1CC(C)(C)CC2[C@]13CO[C@@]21CCC2[C@@]4(C)CC[C@H](O[C@@H]5OC[C@H](O[C@@H]6O[C@H](CO)[C@@H](O)[C@H](O)[C@H]6O[C@@H]6OC[C@@H](O)[C@H](O)[C@H]6O)[C@H](O)[C@H]5O[C@@H]5O[C@H](CO)[C@@H](O)[C@H](O)[C@H]5O)[C@@](C)(CO)C4CC[C@@]2(C)[C@]1(C)C[C@H]3O (some centres undefined) | 7.77% [at 32.5 µM] (inactive) | –
COC1=CC(=O)C=C(C)C12Oc1c(Cl)c(OC)cc(OC)c1C2=O (centres undefined) | 12.3% (inactive) | –
Cc1ccccc1C(C(=O)NC1CCCCC1)N(C(=O)Cn1cnc2ccccc21)c1cccc(F)c1 (centres undefined) | -1.9% (inactive) | –
COc1ccccc1OCCNCC(O)CCOc1cccc2[nH]c3ccccc3c12 (centres undefined) | 163% (inactive) | –
CC(C)(C)Oc1ccc(OCC2Cc3ccccc3CN2C(=O)c2cccc3ccccc23)cc1 (centres undefined) | -26.1% (inactive) | –
O=C([C@@H](Cc1cccc(C(F)(F)F)c1)NS(=O)(=O)c1cc(F)c2c(c1)CCNC2)N1CCCC1 | 0% (inactive) | –
CC[N+]1(C/C2=C/CCCCCC2)CCC(NC(=O)C2c3cc(Cl)ccc3Oc3ccc(Cl)cc32)CC1 (centres undefined) | 169% (inactive) | –
COc1ccccc1N1CCN(c2ncnc3n[nH]c(Br)c23)CC1 | -23.8% (inactive) | –
CCOC(=O)C1=Cc2ccc(C(F)(F)C(F)(F)F)cc2N=C(N)C1 | 0.485% (inactive) | –
C[C@@H](c1ccc2nccn2c1)n1nnc2ncc(-c3cnn(C)c3)nc21 | -7.65% (inactive) | –
CCn1c(N)c(C(=O)NC)c(=O)c2ccc(C#CC(C)(O)COC)nc21 (centres undefined) | 61.7% (inactive) | –
CC(O)C(C)n1ncn(-c2ccc(N3CCN(c4ccc(OCC5COC(Cn6cncn6)(c6ccc(Cl)cc6Cl)O5)cc4)CC3)cc2)c1=O (centres undefined) | 0% (inactive) | –
CCC(C)C(=O)OC12C(OC(C)=O)C(C)C3(O)C(C=C(CO)CC4(O)C(=O)C(C)=CC43)C1C2(C)C (centres undefined) | 20.4% [at 57.1 µM] (inactive) | –
C=C(C)C1=C[C@@]2(C)C(=CC1=O)CC[C@@H](O)[C@@H]2C | 22.7% (inactive) | –
CC(=O)O[C@H]1CC(C)(C)CC2[C@]13CO[C@@]21CCC2[C@@]4(C)CC[C@H](O[C@@H]5OC[C@H](O[C@@H]6O[C@H](CO)[C@@H](O)[C@H](O)[C@H]6O[C@@H]6OC[C@@H](O[C@@H]7O[C@H](CO)[C@@H](O)[C@H](O)[C@H]7O)[C@H](O)[C@H]6O)[C@H](O)[C@H]5O[C@@H]5O[C@H](CO)[C@@H](O)[C@H](O)[C@H]5O)[C@@](C)(CO)C4CC[C@@]2(C)[C@]1(C)C[C@H]3O (some centres undefined) | 0.509% [at 19.1 µM] (inactive) | –
Cn1cc(-c2ccc(F)c(C(F)(F)F)c2)nc1C1CCN(c2ncnc3[nH]ncc23)CC1 | -19.2% [at 57.1 µM] (inactive) | –
Cc1cccc(C#Cc2cc(F)cc(C#N)c2)n1 | 30.1% (inactive) | –

From PubChem BioAssay (NCATS)
